# Measured values from PubChem BioAssay (NCATS).
# Records with an inconclusive call do not appear. A call without a number means that no potency is given here. A number with no mark means an inactive call. Active and inactive are the calls of the source. Calls come from the whole dose curve; as a rule, active = well fitted inhibition curve with a large enough effect; inconclusive = small, poorly fitted or top-dose-only effect; inactive = flat fitted curve, though single readings scatter.
# Experiments:
# CRL-7250 = normal cell line; assay: Cytotoxic Profiling of Annotated Libraries Using Quantitative High-Throughput Screening (AID 1296008); conditions: Five cell lines viability, CellTiter-Glo ATP luminescence, 48-72 h; max response: hits give low values; note: potency is the fitted concentration of half-maximal effect
# How it was run: (§1)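 Compounds were pin-transferred onto cells and incubated 48 or 72 hr at 37 degree Celsius, 95% humidity. CellTiter-Glo was added, plates sat 10 min at room temperature, then ATP-coupled luminescence was imaged as the viability read-out.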
# HaCat [1] = assay: as above; conditions: Five cell lines viability, CellTiter-Glo ATP luminescence, 48-72 h; max response: hits give low values
# How it was run: as §1
# KB-3-1 = assay: as above; conditions: Five cell lines viability, CellTiter-Glo ATP luminescence, 48-72 h; max response: hits give low values
# How it was run: as §1
# NIH3T3 = assay: as above; conditions: Five cell lines viability, CellTiter-Glo ATP luminescence, 48-72 h; max response: hits give low values
# How it was run: as §1
# HACAT [2] = assay: qHTS assay to identify novel small-molecules to repurpose for Merkel cell carcinoma treatment (AID 1296009); conditions: MCC and control cell lines, CellTiter-Glo viability, 72 h; at 44.8 µM (top of the series) unless noted
# How it was run: (§2)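 Cells exposed to NPC (8-point) and MIPE (11-point) compound dilutions for 72 hr at 37 degree celsius; viability read by CellTiter-Glo luminescence, normalized to no-cell and DMSO in-plate controls.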
# MCC-13 = assay: as above; conditions: MCC and control cell lines, CellTiter-Glo viability, 72 h; series mostly up to 46 µM
# How it was run: as §2
# MCC-26 = assay: as above; conditions: MCC and control cell lines, CellTiter-Glo viability, 72 h; series mostly up to 46 µM
# How it was run: as §2
# MKL-1 = assay: as above; conditions: MCC and control cell lines, CellTiter-Glo viability, 72 h; series mostly up to 46 µM
# How it was run: as §2
# PC49 = assay: qHTS profiling for inhibitors of Plasmodium falciparum proliferation (AID 504749); note: potency is the fitted concentration of half-maximal effect; conditions: P. falciparum in erythrocytes, SYBR Green DNA, 72 h; series mostly up to 28.7 µM
# How it was run: (§3)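 P. falciparum-infected erythrocytes (0.3% parasitemia, 2.5% hematocrit final) were exposed to compounds for 72 h at 37 C in 5% CO2, then lysed with SYBR Green buffer overnight at room temperature; parasite DNA fluorescence was normalized to artemisinin and DMSO controls.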
# TAB165 = assay: as above; conditions: P. falciparum in erythrocytes, SYBR Green DNA, 72 h; series mostly up to 28.7 µM
# How it was run: as §3
# W2 = assay: as above; conditions: P. falciparum in erythrocytes, SYBR Green DNA, 72 h; series mostly up to 28.7 µM
# How it was run: as §3
# P94_40 = assay: as above; conditions: P. falciparum in erythrocytes, SYBR Green DNA, 72 h; series mostly up to 28.7 µM
# How it was run: as §3
# PAD = assay: as above; conditions: P. falciparum in erythrocytes, SYBR Green DNA, 72 h; series mostly up to 28.7 µM
# How it was run: as §3
# PC15 = assay: as above; conditions: P. falciparum in erythrocytes, SYBR Green DNA, 72 h; series mostly up to 28.7 µM
# How it was run: as §3
# PC26 = assay: as above; conditions: P. falciparum in erythrocytes, SYBR Green DNA, 72 h; series mostly up to 28.7 µM
# How it was run: as §3
# SC27B = assay: as above; conditions: P. falciparum in erythrocytes, SYBR Green DNA, 72 h; series mostly up to 28.7 µM
# How it was run: as §3
# TAB109 = assay: as above; conditions: P. falciparum in erythrocytes, SYBR Green DNA, 72 h; series mostly up to 28.7 µM
# How it was run: as §3
# TAB113 = assay: as above; conditions: P. falciparum in erythrocytes, SYBR Green DNA, 72 h; series mostly up to 28.7 µM
# How it was run: as §3
# HEK293 = assay: Cytotoxic Profiling of Annotated Libraries Using Quantitative High-Throughput Screening (AID 1296008); conditions: Five cell lines viability, CellTiter-Glo ATP luminescence, 48-72 h; max response: hits give low values; note: potency is the fitted concentration of half-maximal effect
# How it was run: as §1
# HEK293T = assay: qHTS assay to identify novel small-molecules to repurpose for Merkel cell carcinoma treatment (AID 1296009); conditions: MCC and control cell lines, CellTiter-Glo viability, 72 h; at 44.8 µM (top of the series) unless noted
# How it was run: as §2
# Note: nearly all actives have a fitted effect of over 60% in size.
structure (smiles),measurement,setting,value
CN(C)[C@@H]1C(=O)C(C(N)=O)=C(O)[C@@]2(O)C(=O)C3=C(O)c4c(O)ccc(Cl)c4[C@@H](O)[C@H]3C[C@@H]12,outcome,CRL-7250,inactive
same,outcome,HaCat [1],inactive
same,max response,KB-3-1,-3.68%
same,outcome,NIH3T3,inactive
same,outcome,HACAT [2],inactive
same,Potency,MCC-13,inactive
same,Potency,MCC-26,inactive
same,Potency,MKL-1,inactive
CNCCC(Oc1ccccc1OC)c1ccccc1 (stereo not given),Potency,PC49,3.16 µM (active)
same,Potency,TAB165,11.2 µM (active)
same,Potency,W2,4.26 µM (active)
same,max response,CRL-7250,-0.295%
same,max response,HaCat [1],1.07%
same,max response,NIH3T3,-6.28%
same,Potency,MCC-13,inactive
same,Potency,MCC-26,inactive
same,Potency,MKL-1,inactive
CCO/C([O-])=N/c1c[n+](N2CCOCC2)no1,Potency,P94_40,inactive
same,Potency,PAD,inactive
same,Potency,PC15,inactive
same,Potency,PC26,inactive
same,Potency,PC49,inactive
same,Potency,SC27B,inactive
same,Potency,TAB109,inactive
same,Potency,TAB113,inactive
same,Potency,TAB165,inactive
same,Potency,W2,inactive
same,outcome,CRL-7250,inactive
same,max response,HEK293,-1.87%
same,max response,NIH3T3,-0.944%
same,Potency,MCC-13,inactive
same,Potency,MCC-26,inactive
same,Potency,MKL-1,inactive
OCCN1CCN(CC/C=C2/c3ccccc3Sc3ccc(C(F)(F)F)cc32)CC1,Potency,P94_40,10 µM (active)
same,Potency,PAD,10 µM (active)
same,Potency,PC15,12.6 µM (active)
same,Potency,PC26,6.75 µM (active)
same,Potency,SC27B,10 µM (active)
same,Potency,TAB109,8.91 µM (active)
same,Potency,TAB113,11.2 µM (active)
same,Potency,TAB165,10 µM (active)
same,Potency,W2,1.9 µM (active)
same,max response,HaCat [1],-11.5%
same,Potency,MCC-26,inactive
CN(C)C(=O)Oc1ccc[n+](C)c1,Potency,P94_40,inactive
same,Potency,PAD,inactive
same,Potency,PC15,inactive
same,Potency,PC26,inactive
same,Potency,PC49,inactive
same,Potency,SC27B,inactive
same,Potency,TAB109,inactive
same,Potency,TAB113,inactive
same,Potency,TAB165,inactive
same,Potency,W2,inactive
same,outcome,HEK293T,inactive
same,Potency,MCC-13,inactive
same,Potency,MCC-26,inactive
same,Potency,MKL-1,inactive
Fc1ccc(C(c2ccc(F)cc2)N2CCN(C/C=C/c3ccccc3)CC2)cc1,Potency,TAB165,11.2 µM (active)
same,Potency,MCC-13,inactive
same,Potency,MCC-26,inactive
same,Potency,MKL-1,inactive
CCn1nc(C(=O)O)c(=O)c2cc3c(cc21)OCO3,outcome,HEK293T,inactive
same,Potency,MCC-13,inactive
same,Potency,MCC-26,inactive
same,Potency,MKL-1,inactive
CC(C)(C)c1ccc(C(=O)CCCN2CCC(OC(c3ccccc3)c3ccccc3)CC2)cc1,Potency,P94_40,7.94 µM (active)
same,Potency,PC49,inactive
same,Potency,TAB165,7.94 µM (active)
same,Potency,W2,4.78 µM (active)
same,Potency,HEK293,8.41 µM (active)
same,max response,KB-3-1,-0.417%
CC1=NS(=O)(=O)c2cc(Cl)ccc2N1,Potency,PAD,inactive
same,Potency,PC26,inactive
same,Potency,SC27B,inactive
same,Potency,TAB113,inactive
same,outcome,HACAT [2],inactive
same,Potency,MCC-13,inactive
same,Potency,MCC-26,inactive
same,Potency,MKL-1,inactive
Cc1cccc(C)c1NC(=O)C(C)N (stereo not given),outcome,HACAT [2],inactive
same,Potency,MCC-13,inactive
same,Potency,MCC-26,inactive
same,Potency,MKL-1,inactive
CN(C)CCN(Cc1cccs1)c1ccccn1,Potency,P94_40,10 µM (active)
same,Potency,PC49,10 µM (active)
same,Potency,TAB109,4.47 µM (active)
same,Potency,W2,1.9 µM (active)
same,outcome,HACAT [2],inactive
same,Potency,MCC-13,inactive
same,Potency,MCC-26,inactive
same,Potency,MKL-1,inactive
O=C1NCN(c2ccccc2)C12CCN(CCCC(c1ccc(F)cc1)c1ccc(F)cc1)CC2,Potency,P94_40,5.62 µM (active)
same,Potency,PAD,5.01 µM (active)
same,Potency,PC15,11.2 µM (active)
same,Potency,SC27B,8.91 µM (active)
same,Potency,TAB109,6.31 µM (active)
same,Potency,TAB113,12.6 µM (active)
same,Potency,TAB165,3.55 µM (active)
same,Potency,W2,2.39 µM (active)
same,Potency,HEK293,10.6 µM (active)
CN(C(=O)CCCOc1ccc2[nH]c(=O)ccc2c1)C1CCCCC1,Potency,PC15,inactive
same,Potency,SC27B,inactive
same,Potency,TAB109,inactive
same,Potency,TAB113,inactive
same,max response,KB-3-1,-8.72%
same,max response,NIH3T3,-24.3%
same,Potency,MCC-13,inactive
same,Potency,MCC-26,inactive
same,Potency,MKL-1,inactive
COCCCC/C(=N\OCCN)c1ccc(C(F)(F)F)cc1,Potency,PC49,inactive
same,Potency,TAB165,7.94 µM (active)
C#CCN(C)CCCOc1ccc(Cl)cc1Cl,Potency,P94_40,inactive
same,Potency,PAD,inactive
same,Potency,PC15,inactive
same,Potency,PC26,inactive
same,Potency,PC49,inactive
same,Potency,SC27B,inactive
same,Potency,TAB109,inactive
same,Potency,TAB113,inactive
same,Potency,TAB165,inactive
same,Potency,MCC-13,inactive
same,Potency,MCC-26,inactive
same,Potency,MKL-1,inactive
